NIH3T3 tox = NIH 3T3 cell cytotoxicity. NIH 3T3 viability, CellTiter-Glo ATP luminescence, 48-72 h. Potency, µM (top dose mostly 96.7 µM), inactives show at the top dose activity change, negative = cytotoxicity, actives largely listed as inhibitors. actives 4.3% (n = 94,000). AID 1345082; further: on the % scale 0 is the no-effect control and ±100 the full control effect; nearly all actives have a fitted effect of over 55% in size
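Viability of NIH 3T3 cells after 48 or 72 hr compound treatment at 37 °C was assessed by CellTiter-Glo, with luminescence imaged following a 10 min room-temperature step.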
Luciferase inh = blocks purified firefly luciferase enzyme activity | purified P. pyralis luciferase, luminescence, biochemical | Potency, µM (doses to about 115 µM), actives largely listed as inhibitors | P08659 | actives 2.5% (n = 76,000); further: on the % scale 0 is the no-effect control and ±100 the full control effect; nearly all actives have a fitted effect of over 65% in size
Target sequence (P08659 whole entry, looked up): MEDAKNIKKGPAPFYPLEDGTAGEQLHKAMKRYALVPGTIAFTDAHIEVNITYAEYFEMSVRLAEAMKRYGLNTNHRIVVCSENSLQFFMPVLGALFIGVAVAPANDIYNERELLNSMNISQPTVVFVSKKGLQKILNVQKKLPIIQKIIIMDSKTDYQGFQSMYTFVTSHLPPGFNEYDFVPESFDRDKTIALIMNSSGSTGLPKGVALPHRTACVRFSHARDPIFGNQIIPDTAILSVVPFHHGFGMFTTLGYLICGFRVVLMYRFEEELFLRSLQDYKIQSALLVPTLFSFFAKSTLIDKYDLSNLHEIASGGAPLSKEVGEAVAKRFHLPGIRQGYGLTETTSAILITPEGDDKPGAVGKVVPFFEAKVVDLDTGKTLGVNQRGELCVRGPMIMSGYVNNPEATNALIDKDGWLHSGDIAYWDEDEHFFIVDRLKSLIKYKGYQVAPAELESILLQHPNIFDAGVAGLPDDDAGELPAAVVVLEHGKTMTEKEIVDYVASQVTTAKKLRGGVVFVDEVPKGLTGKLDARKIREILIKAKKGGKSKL
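Inhibitors were tested against purified firefly luciferase in a biochemical, low-substrate format (both substrates at 10uM) and luminescence measured with a CCD imager.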
hNpr1 antagonist = blocks ANP-stimulated signaling of human Npr1 receptor. P16066. HEK293 hNpr1 GloSensor cGMP, ANP-stimulated luminescence. Potency, µM (top dose mostly 46.3 µM), inactives show at the top dose activity change, negative = inhibition, usual class: inhibitors. actives 1.6% (n = 76,000). AID 1347048; calls by dose curve; further: on the % scale 0 is the no-effect control and ±100 the full control effect; nearly all actives have a fitted effect of over 60% in size
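HEK293 cells stably expressing human Npr1 and cGMP GloSensor pGS-40F, loaded 2 h with 2% GloSensor reagent, given compound 30 min at room temperature. Luminescence read before and 20 min after 0.1 nM hNppA.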
HEK cytotox = cytotoxic compounds in HEK 293 cells. Potency, µM (doses to about 115 µM), for the others: top-dose activity change, negative = cytotoxicity, usual class: inhibitors. actives 6.6% (n = 94,000). HEK 293 viability, ATP luminescence (CellTiter-Glo), 48-72 h; further: on the % scale 0 is the no-effect control and ±100 the full control effect; nearly all actives have a fitted effect of over 60% in size
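Luminescence from cellular ATP, measured with CellTiter-Glo, indicates HEK 293 viability. Cells plated at 250 cells/well are treated with compound for 48 or 72 hr at 37 degree Celsius before reagent addition.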
Npr1 antag conf = confirmation of human Npr1 natriuretic peptide receptor antagonists. shares compounds with hNpr1 antagonist. HEK293 hNpr1 cGMP GloSensor luminescence, ANP-stimulated. Potency, µM (doses to about 57.6 µM), without a hit: top-dose activity change, negative = inhibition, hits mostly inhibitors. actives 76% (n = 1,400); calls by dose curve; further: nearly all actives have a fitted effect of over 70% in size
NPR2 antag = selectivity test of Npr1 antagonists against human Npr2; HEK293 hNpr2 GloSensor cGMP luminescence, CNP-stimulated; Potency, µM (series often up to 57.6 µM), without a hit: at the top dose activity change, negative = inhibition, usual class: inhibitors; actives 67% (n = 1,400); shares compounds with hNpr1 antagonist; AID 1347046; calls by dose curve; further: nearly all actives have a fitted effect of over 70% in size
FLuc inh counter = FLuc enzyme inhibition, Npr1 counter-screen. Potency, µM (doses to about 57.6 µM), for inactives: top-dose activity change, negative = inhibition, most hits filed as inhibitors. actives 0.7% (n = 1,400). purified FLuc enzyme, luminescence, Km substrate. shares compounds with hNpr1 antagonist; further: 0% is about no effect
GloSensor ctrl = counter-screen for Npr1 antagonists: GloSensor control cell line | shares compounds with hNpr1 antagonist | HEK293 GloSensor cGMP, SNP-stimulated, luminescence | Potency, µM (top dose mostly 57.6 µM), without a hit: top-dose activity change, negative = inhibition, actives largely listed as inhibitors | actives 69% (n = 1,400); calls by dose curve; further: on the % scale 0 is the no-effect control and ±100 the full control effect; nearly all actives have a fitted effect of over 70% in size
* marks the source's active call; other numbers are inactive results; i = inactive; ? = inconclusive; . = not tested or not shown; [ ] = remark or other dose. Most compounds without a hit are left out; they make up all but 11% or so of the library. Unless noted, the call rests on the fitted dose curve; in most records, active means well fitted curve in the direction sought with a large enough effect; inconclusive means small, poorly fitted or top-dose-only effect, or another doubt; inactive means no such curve, though single readings can be large; an effect the other way counts as inactive or inconclusive. Potency means the concentration at half of the fitted maximal effect.

SMILES | NIH3T3 tox | Luciferase inh | hNpr1 antagonist | HEK cytotox | Npr1 antag conf | NPR2 antag | FLuc inh counter | GloSensor ctrl
COc1cccc(-c2cc(C3CCN(C(=O)c4ccc(Br)cc4)CC3)[nH]n2)c1 | ? | i | ? | ? | 27.3µM* | ? | 2.9% | ?
COc1ccc(CN2C[C@@H](F)[C@@H](OCc3nc4ccc(C(F)(F)F)cc4[nH]3)C2)cn1 | ? | i | 31.6µM* | ? | 28µM* | 31.4µM* | -12.1%[86.2 µM] | ?
CCCCOc1ccc(C(=O)N2CCC(Cc3nc(-c4cnccn4)no3)CC2)cc1 | ? | i | ? | ? | ? | ? | 3.5% | ?
Cc1nc(CN2Cc3nc(-c4ccc5c(c4)OCO5)ccc3OCC2=O)cs1 | ? | i | -0.4%[70.6 µM] | ? | . | . | . | .
OCC1CCCN(c2ccc(-c3nc(-c4cccc(C(F)(F)F)c4)no3)cn2)C1 (centres undefined) | ? | i | 14.1µM* | -29.0% | 13.7µM* | 17.2µM* | ? | 17.2µM*
O=C(NCCc1ccccc1)C1CCc2ncc(-c3ccsc3)n2C1 (centres undefined) | ? | i | ? | ? | ? | -25.0% | 3.0% | -29.1%
CC1(CCCCc2ccccc2)COc2ccc(C(=O)N3CC(O)C3)cc2N1 (centres undefined) | ? | i | 35.5µM* | ? | 39.6µM* | 35.3µM* | 0.9%[86.2 µM] | 31.4µM*
O=C(NCc1cccc(F)c1)c1nc2c(o1)CCN(Cc1cc(F)ccc1F)CC2 | 50.1µM* | i | ? | ? | 39.6µM* | ? | 0.3%[86.2 µM] | 39.6µM*
CS(=O)(=O)c1ccc(CN2CCC[C@H]2c2nc(-c3ccnc(N4CCC(C(N)=O)CC4)c3)no2)cc1 | -17.8% | i | -1.8% | -14.8% | . | . | . | .
Cc1cccc(-n2ncc3c2CCCC3NC(=O)c2c(F)ccc(F)c2F)c1C (centres undefined) | ? | i | 5.01µM* | -65.8% | 10.9µM* | 10.9µM* | 0.9% | 8.62µM*
COc1ccccc1Nc1ccnc(N2CCCC(C(=O)N3CCOCC3)C2)n1 (centres undefined) | -42.0% | . | . | ? | . | . | . | .
O=C(CCC1CCCC1)N1CCC(c2noc(COc3ccc(F)cc3)n2)C1 (centres undefined) | ? | i | 10µM* | 44.7µM* | 10.9µM* | 15.3µM* | -7.0% | 9.68µM*
O=C(c1ccncc1)N1C2CCC1CN(c1ccc(C(F)(F)F)cc1)C2 | ? | . | . | ? | 24.3µM* | 21.7µM* | 1.1% | 21.7µM*
O=C(CC1CCCCC1)N1CC(n2cc(COCC3CC3)nn2)C1 | -11.2% | . | . | -2.2% | . | . | . | .
COCCOCC1(CNCc2cn(C)c3ccccc23)C[C@@H](O)[C@@H](O)C1 (some centres undefined) | 2.7%[138 µM] | i | -0.8%[70.6 µM] | -8.7%[172 µM] | . | . | . | .
CNC(=O)c1cc(C)nc2onc(C3CCN(C(=O)NC(C)C)C3)c12 (centres undefined) | -19.7% | . | . | -9.2% | . | . | . | .
C[S+](=O)([O-])NCc1nnc2n1C(C(=O)NCCc1ccc(Cl)cc1)CC2 (centres undefined) | -15.3% | . | . | 0.2% | . | . | . | .
O=C(CC1COCCN1)N1CCN(C/C=C/c2ccccc2)CC1 (centres undefined) | -4.0% | i | 2.1% | ? | . | . | . | .
O=C(Nc1ccccc1)N1CC(Oc2ccc(-c3noc(-c4ccncc4)n3)cc2)C1 | -24.8% | i | 11.2µM* | ? | 6.11µM* | 8.62µM* | -1.2% | 6.11µM*
O=C(CCC1CCN(C(=O)c2cc(C3CC3)[nH]n2)CC1)N1CCC(Cc2ccccc2)CC1 | ? | i | 12.6µM* | ? | 24.3µM* | 21.7µM* | -18.0% | 19.3µM*
O=C(NCC(F)F)C1CCN(c2nccc(Nc3ccccc3F)n2)CC1 | -23.0% | . | . | ? | . | . | . | .
Cc1nc(-c2ccc(F)cc2)n(CC(=O)NCc2ccc(F)cc2)c(=O)c1CCO | -24.8% | i | -1.8% | -8.9% | . | . | . | .
Cc1c(CN(C)Cc2cccc3ncccc23)c(=O)n(-c2ccccc2)n1C | -24.6% | i | -0.5% | -8.1% | . | . | . | .
CC(C)NC(=O)NC1CCCN(Cc2ccc(-c3cncnc3)cc2)C1 (centres undefined) | -16.0%[138 µM] | . | . | -13.6%[172 µM] | . | . | . | .
O=C(Nc1ccc(Cl)cc1)c1nc2c(o1)CCN(Cc1ccccc1)CC2 | ? | i | 3.98µM* | ? | 11.1µM* | 9.94µM* | ? | 7.89µM*
SMILES | NIH3T3 tox | Luciferase inh | hNpr1 antagonist | HEK cytotox | Npr1 antag conf | NPR2 antag | FLuc inh counter | GloSensor ctrl
COc1cccc(CN2CCOC3(CCN(Cc4ccc(C#N)cc4)CC3)C2=O)c1 | ? | i | ? | ? | 35.3µM* | 39.6µM* | 2.5%[86.2 µM] | 35.3µM*
COc1ccc(-c2noc(CC3CCN(C(=O)c4ccc(OC)nc4)CC3)n2)cc1 | ? | i | 7.08µM* | ? | 5.44µM* | 6.11µM* | 0.7% | 5.44µM*
N#Cc1ccc(CN2CCc3nc(C(=O)Nc4cccc(C(F)(F)F)c4)oc3CC2)cc1 | ? | i | 14.1µM* | ? | 17.2µM* | 19.3µM* | -8.4% | 10.9µM*
CCc1ccc(CNC(=O)C2CCN(c3cc(C(F)(F)F)ncn3)CC2)cc1 | ? | i | 14.1µM* | ? | 21.7µM* | 17.2µM* | 4.0% | 13.7µM*
CCc1ncc2c(=O)n(Cc3ccc(OC)cc3)ccn12 | -26.1% | i | 10µM* | ? | 12.2µM* | 12.2µM* | -2.7% | 8.62µM*
Cc1ccc(NC(=O)c2cn3cc(-c4ccc(C)cc4)sc3n2)cc1 | -15.3% | . | . | -11.5% | . | . | . | .
CC(=O)N1CC2(CCN(CCS(C)(=O)=O)CC2)CC1C(=O)O (centres undefined) | ? | i | -9.8% | ? | . | . | . | .
COc1cccc(-c2noc(CC3CCN(C(=O)c4ccc(C(C)C)cc4)CC3)n2)c1 | ? | i | 10µM* | 35.5µM* | 13.7µM* | 17.2µM* | -4.7% | 13.7µM*
Cc1ccccc1CN1CCc2nc(C(=O)NCc3ccncc3)oc2CC1 | ? | i | 22.4µM* | ? | 31.4µM* | 31.4µM* | -1.8%[86.2 µM] | 25µM*

From PubChem
